Screening results from PubChem.
HSD17B inh = HSD17B dehydrogenase inhibition. Q99714. recombinant HSD17B10, NADH fluorescence kinetic. Potency, µM (series often up to 57.1 µM), inactives show at the top dose activity change, negative = inhibition, usual class: inhibitors. 7.6% of 75,000 active. AID 893;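 note: the protocol describes HADH2 (HSD17B10) and not the HSD17B4 of the title; potency is the fitted concentration of half-maximal effect; % is set by controls: 0 for no effect and ±100 for the full control effect; nearly all actives have a fitted effect of over 70% in size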
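Enzyme plus compound, 15 min room temperature; substrate mix added (NAD+ 1 mM, beta-hydroxybutyryl-CoA 90 uM final); plates read kinetically for NADH fluorescence. HADH2 was His-tagged, E. coli-derived, 20 nM.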
A350 autofl = compound fluoresces in the Alexa 350 spectral region; Compound autofluorescence, 340/450 nm, Alexa 350 dye-equivalents; hits give high values; max dye-equivalent concentration, M; 11% of 59,000 active; AID 590; in the data active = max dye-equivalent concentration above about 10 nM; inconclusive = mostly about 1.1 nM to 9.6 nM
AID923 = qHTS Assay for Allosteric/Competitive Inhibitors of Caspase-1: Spectroscopic Profiling in AFC Spectral Region | compound fluorescence, AFC spectral region (405/520 nm) | Potency, µM (titrated, usually from 57.5 µM), for the others: at the highest dose fluorescence increase, most hits filed as activators | 1.1% of 75,000 active | AID 923, 2007; note: potency is the fitted concentration of half-maximal effect; 0% is about no effect
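Titrations up to 57 uM read every 20 sec for 3 min (405/520 nm) with 50 nM caspase 1 and 5 uM Ac-WEHD-AFC, pH 7.5 HEPES buffer. Fluorescence-vs-time intercept gave baseline, scaled against on-plate AFC standard.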
4MU fluor = 4-MU region autofluorescence; compound autofluorescence, 340/450 nm, 4-MU equivalents; hits give high values; max dye-equivalent concentration, M; 11% of 59,000 active; AID 589; in the data active = max dye-equivalent concentration above about 10 nM; inconclusive = mostly about 1.1 nM to 9.6 nM
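Compounds in 100 mM Tris, pH 8.0, sat 15 min at room temperature before fluorescence was read at 340 nm excitation/450 nm emission; a per-plate six-point 4-MU standard curve converted signals to dye-equivalent concentration at each compound concentration.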
HADH2 inh = inhibitors of human HADH2 dehydrogenase; Q99714; recombinant HADH2, NADH fluorescence, beta-hydroxybutyryl-CoA; Potency, µM (highest dose often 57.1 µM), for the others: at the top dose activity change, negative = inhibition, most hits filed as inhibitors; 3.4% of 73,000 active; AID 886; note: potency is the fitted concentration of half-maximal effect; % is set by controls: 0 for no effect and ±100 for the full control effect; nearly all actives have a fitted effect of over 60% in size
Target sequence (Q99714 whole entry, looked up, one chain of several): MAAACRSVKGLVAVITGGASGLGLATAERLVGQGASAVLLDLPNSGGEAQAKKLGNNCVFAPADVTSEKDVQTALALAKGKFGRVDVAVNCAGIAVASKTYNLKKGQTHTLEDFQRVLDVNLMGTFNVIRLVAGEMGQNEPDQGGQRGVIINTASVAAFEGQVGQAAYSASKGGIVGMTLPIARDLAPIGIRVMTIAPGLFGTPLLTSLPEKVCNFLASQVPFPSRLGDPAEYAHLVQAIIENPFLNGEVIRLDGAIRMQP
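E. coli-expressed His-tagged HADH2 tested at 20 nM in alkaline Tris buffer (pH 9.0); oxidation of 90 uM beta-hydroxybutyryl-CoA with 1 mM NAD+ tracked fluorimetrically for 4 min.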
CRE Fsk mod = alters forskolin-stimulated CRE reporter signaling in CHO cells; 2.5% of 71,000 active; CHO CRE-bla reporter (cAMP response element driving beta-lactamase), forskolin EC10, beta-lactamase ratio; Potency, µM (top dose mostly 38.2 µM), without a hit: at the top dose activity change, negative = inhibition, hits mostly activators; active = well fitted activation curve with a large enough effect in the signal ratio, with a control signal flat, not every such curve was filed as active; inconclusive = small, poorly fitted or top-dose-only effect, or effect the other way, or a change in a side signal; the % refers to the signal ratio; note: potency is the fitted concentration of half-maximal effect; % of control where 0% means no effect
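Beta-lactamase reporter under a cAMP responsive element in CHO cells; compounds tested in titration series against EC10 NKH 477, 3 h at 37 °C. Read-out: CCF4 FRET ratio 460nm/530nm (excitation 405nm) giving %Activity, fitted to AC50.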
Starred values were filed as active, the others as inactive; i = inactive; ? = inconclusive; nt = no result given; [ ] = dose if it differs, or a comment. This is a sample that favours compounds with a hit; in the whole collection about 14% have one here. Unless noted, calls come from the whole dose curve; as a rule, active = well fitted curve in the direction sought with a large enough effect; inconclusive = small, poorly fitted or top-dose-only effect, or another doubt; inactive = no such curve, though single readings can be large; an effect the other way counts as inactive or inconclusive.

SMILES	HSD17B inh	A350 autofl	AID923	4MU fluor	HADH2 inh	CRE Fsk mod
CC1(C)Cc2c(sc3c2c(=N)n(Cc2ccco2)c(=O)n3Cc2ccc(Cl)cc2)CO1	-13%	i	1%	i	5%	0.2µM*
COc1ccc(-c2c(C)oc3c(CN4CCN(CCO)CC4)c(O)ccc3c2=O)cc1OC	25µM*	8.2e-08M*	1%	2e-07M*	?	16%
CCOc1ccccc1N(CC(=O)NC1CCCCC1)S(C)(=O)=O	1%	nt	-1%	nt	11%[11.4 µM]	?
CCOC(=O)C1=C(C)OC(N)=C(C#N)C1c1cc2ccccc2nc1N1CCCCC1 (stereo unspecified)	nt	1.7e-07M*	nt	1.5e-07M*	nt	nt
CCOC(=O)c1cnc(-c2ccccc2)[nH]c1=O	2%	i	0%	i	-2%	-5%
CCn1cc(C(=O)NCc2cccnc2)c2cc(OC)c(OC)cc2c1=O	5%	i	0%	i	0%	5µM*
CC(=O)c1ccc(N2CCN(C(=O)c3cc(-c4ccc5c(c4)OCO5)nc4ccccc34)CC2)cc1	?	4.1e-08M*	6%	4.9e-08M*	?	?
Cc1cc(C)c(-c2cc(C(F)(F)F)no2)c(=O)[nH]1	20µM*	3.3e-08M*	0%	4.5e-08M*	-26%	7%
Brc1c(OCCOCCn2cncn2)ccc2ccccc12	0%	i	-1%	i	3%	?
CC(=O)NCCN=Cc1sc2ccccc2c1O	-1%	nt	7%	nt	32µM*	nt
COc1cc(C(=O)Nc2cccc3ncccc23)cc(OC)c1OC	25µM*	5.7e-07M*	1%	5.1e-07M*	-4%	?
CCCC(=O)N(Cc1cc2ccccc2[nH]c1=O)c1ccccc1OC	nt	i	nt	i	nt	nt
CC(=O)O[C@H]1CC[C@@]2(C)[C@@H](CC[C@H]3[C@H]2CC(=O)[C@@]2(C)[C@@H]3C[C@H]3CC(C)=CC(=O)[C@H]32)C1	12%[11.4 µM]	i	-1%[11.5 µM]	i	5%[11.4 µM]	6%[7.6 µM]
CC(=O)C(C(C)=O)c1c(Cl)c(O)c(O)c2c(C(=O)c3ccccc3)coc12	7.9µM*	i	0%	i	0.79µM*	?
Cc1cc(NCCCN)nc(-c2ccccc2O)n1	?	1.2e-08M*	1%	?	?	6%
COc1ccc(Oc2ncc3ncc(=O)n(C)c3n2)cc1	-2%	i	2%	i	1%	?
O=C(c1ccco1)N1CCN(/C(=N/S(=O)(=O)c2cccs2)c2ccccc2Cl)CC1	-13%	i	-1%	i	4%	?
COc1ccc(NC(=O)N2CC[C@@]3(CCCNC3)C2)cc1	-8%	i	1%	i	4%	4%
Cc1ccc2[nH]c(=O)c3cc(C(=O)N4CCN(C(=O)c5ccco5)CC4)sc3c2c1	13µM*	nt	5%	nt	-18%	?
CCOCCCn1c(SCC(=O)NC(C)C)nc2ccccc2c1=O	1%	i	0%	i	3%	13%
Clc1ccc(C2=Nn3c(nnc3-c3cccnc3)SC2)s1	-4%	i	0%	i	-5%	3%
COC(=O)c1ccc(CNC(=O)CSc2nnc(COc3ccccc3)n2C)o1	2%	i	-2%	i	0%	-6%
O=C(Nc1cccc(C(=O)Nc2ccc(S(=O)(=O)O)c3cc(S(=O)(=O)O)cc(S(=O)(=O)O)c23)c1)Nc1cccc(C(=O)Nc2ccc(S(=O)(=O)O)c3cc(S(=O)(=O)O)cc(S(=O)(=O)O)c23)c1	13µM*	i	-1%	i	?	-7%
O=[N+]([O-])c1ccc(NCCO)c(OCCO)c1	-4%	nt	0%	nt	-13%	1%
COc1ccc(C)cc1NC(=O)CCC(=O)Nc1ccc2nc(N3CCN(C)CC3)cc(C)c2c1	16µM*	1.9e-07M*	-1%	2e-07M*	32µM*	?
CN(C)c1ccc(-c2nc(N3CCNCC3)c3ccccc3n2)cc1	-1%	i	0%	i	2%	?
